A short description of experiment [1]: qHTS Screen of the MIPE 4.0 Collection Against Ewings Sarcoma (TC32) (AID 1259256).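 Note: 100% = DMSO-treated cells and 0% = medium-only wells without cells; nearly all actives have a fitted effect of over 45% in size.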 The essentials:
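Measured: ATP luminescence (CellTiter-Glo) 10 min after reagent addition, following 48 h drug treatment. Relative luciferase units converted to percent activity, with no-cell wells as full and DMSO wells as zero inhibition.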

A short description of experiment [2]: P-glycoprotein substrates identified in KB-3-1 adenocarcinoma cell line, qHTS therapeutic library screen (AID 1346986). Note: nearly all actives have a fitted effect of over 60% in size. In a few lines: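 Using luminescence to quantify ATP, parental and P-gp-overexpressing KB cells were compared after 72 h compound titration. KB-8-5-11 was also run with the P-gp inhibitor tariquidar.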
Experiment [3] is described as follows: P-glycoprotein substrates identified in KB-8-5-11 adenocarcinoma cell line, qHTS therapeutic library screen (AID 1346987). Note: nearly all actives have a fitted effect of over 65% in size. The essentials: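 Human cervical adenocarcinoma KB-8-5-11 cells, selected in colchicine to over-express P-gp and assayed without it, were exposed for 72 h to titrated compounds. An ATP-based luminescent viability signal gave AC50.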
A short description of experiment [4]: NS1 protein of Zika virus - qHTS assay to identify small molecule inhibitors in human HEK 293 cells (AID 1347053).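 Note: series mostly up to about 46 µM; plate controls were infected untreated cells for no effect and uninfected cells for full effect; nearly all actives have a fitted effect of over 55% in size.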 The essentials:
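TR-FRET signal from two anti-ZIKV NS1 antibodies quantified NS1 in HEK 293 cells 24 h after MR766 infection at MOI = 0.5; compounds were added 1 h before virus. Uninfected cells and infected cells defined the NS1 normalization range.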

The nature of experiment [5]: qHTS of pediatric cancer cell lines to identify multiple opportunities for drug repurposing: Primary screen for TC32 cells (AID 1347089). Note: % is set by controls: 0 for no effect and ±100 for the full control effect; nearly all actives have a fitted effect of over 60% in size. The essentials:
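TC32 cells, 500-1,000/well in growth medium, compound-treated 48 h at 37 °C; viability from CellTiter-Glo luminescence. Primary screen: MIPE 11-point (0.78 nM–46 µM final), NPC 8-point (0.59 nM–46 µM final); confirmatory at 11-point dilutions.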

A short description of experiment [6]: qHTS of pediatric cancer cell lines to identify multiple opportunities for drug repurposing: Primary screen for DAOY cells (AID 1347090).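 Note: series mostly up to about 46 µM; plate controls were DMSO for no effect and bortezomib for full effect; nearly all actives have a fitted effect of over 55% in size.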 In a few lines:
(§1)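 Eight- or eleven-point concentration series, 48 h treatment at 37 degrees C in growth media; readout CellTiter-Glo luminescence. Potency and efficacy were taken from the concentration-response curves.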

A short description of experiment [7]: qHTS of pediatric cancer cell lines to identify multiple opportunities for drug repurposing: Primary screen for SJ-GBM2 cells (AID 1347091).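 Note: plate controls were DMSO neutral control for no effect and bortezomib for full effect.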 The essentials: as §1
Experiment [8] is described as follows: qHTS of pediatric cancer cell lines to identify multiple opportunities for drug repurposing: Primary screen for A673 cells (AID 1347092). For activity change, negative = cytotoxic: % is set by controls: 0 for no effect and ±100 for the full control effect. Note: nearly all actives have a fitted effect of over 45% in size. Note: potency is the fitted concentration of half-maximal effect. In a few lines: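 A673 cells (500-1,000 cells/well) were treated 48 hours at 37 degrees C with compounds at 11-point (0.78 nM to 46 µM) or 8-point (0.59 nM to 46 µM) dilutions. Viability read by CellTiter-Glo luminescence; concentration-response curves fitted.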

Experiment [9] in a line: qHTS of pediatric cancer cell lines to identify multiple opportunities for drug repurposing: Primary screen for BT-37 cells (AID 1347094).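 For activity change, negative = cytotoxic: series mostly up to about 57 µM; plate controls were DMSO for no effect and bortezomib for full effect.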 Note: potency is the fitted concentration of half-maximal effect. The essentials:
(§2)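 Following a 5-hour attachment period, cells at 500-1,000/well received compounds and were cultured for 48 hours. CellTiter-Glo was added and luminescence read to estimate viable, metabolically active cells.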

The nature of experiment [10]: qHTS of pediatric cancer cell lines to identify multiple opportunities for drug repurposing: Primary screen for NB-EBc1 cells (AID 1347095).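 Note: plate controls were DMSO neutral control for no effect and bortezomib for full effect.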 In a few lines: as §2
Experiment [11] can be described thus: qHTS of pediatric cancer cell lines to identify multiple opportunities for drug repurposing: Primary screen for U-2 OS cells (AID 1347096).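 Note: plate controls were DMSO wells for no effect and bortezomib positive control wells for full effect; nearly all actives have a fitted effect of over 50% in size.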 The essentials: (§3)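 Cells (500-1,000/well) in growth media were settled 5 h at 37 degrees C, then given compounds for 48 h. Viability was read as CellTiter-Glo luminescence. Primary runs used MIPE at 11 points (0.78 nM-46 µM) and NPC at 8 points (0.59 nM-46 µM); follow-ups used 11 points.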

A short description of experiment [12]: qHTS of pediatric cancer cell lines to identify multiple opportunities for drug repurposing: Primary screen for Saos-2 cells (AID 1347097). Note: % is set by controls: 0 for no effect and ±100 for the full control effect; nearly all actives have a fitted effect of over 40% in size. The essentials:
as §2

Experiment [13] can be described thus: qHTS of pediatric cancer cell lines to identify multiple opportunities for drug repurposing: Primary screen for NB1643 cells (AID 1347099).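 Note: plate controls were DMSO neutral control for no effect and bortezomib positive control for full effect; nearly all actives have a fitted effect of over 50% in size.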 The essentials: as §2
Experiment [14] is described as follows: qHTS of pediatric cancer cell lines to identify multiple opportunities for drug repurposing: Primary screen for LAN-5 cells (AID 1347100).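 Note: plate controls were DMSO neutral control for no effect and bortezomib positive control for full effect.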 The essentials:
as §3

Experiment [15] is described as follows: qHTS of pediatric cancer cell lines to identify multiple opportunities for drug repurposing: Primary screen for SK-N-MC cells (AID 1347093).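 For activity change, negative = cytotoxic: series mostly up to about 46 µM; plate controls were DMSO neutral control for no effect and bortezomib for full effect.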 Note: potency is the fitted concentration of half-maximal effect. The essentials: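 Metabolically active cells were quantified by ATP-dependent luminescence (CellTiter-Glo, 15 min at room temperature) following 48 h treatment. Cells had been plated at 500-1,000 per well and settled for 5 h beforehand.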

The nature of experiment [16]: qHTS of pediatric cancer cell lines to identify multiple opportunities for drug repurposing: Primary screen for SK-N-SH cells (AID 1347098).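 Note: DMSO served as neutral control and bortezomib at 2.3 µM as positive control; % is set by controls: 0 for no effect and ±100 for the full control effect; nearly all actives have a fitted effect of over 65% in size.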 In a few lines: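 Cells (500-1,000/well) rested 5 h, then received compounds for 48 h; metabolically active cells were measured by CellTiter-Glo luminescence. Final concentrations spanned up to 46 µM (MIPE, 11-point) or 0.59 nM-46 µM (NPC, 8-point) in primary screens, 11-point in follow-ups.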

Experiment [17] in a line: Natriuretic polypeptide receptor (hNpr1) antagonism - Pilot counterscreen GloSensor control cell line (AID 1347045; calls by dose curve; note: series mostly up to about 38 µM; % is set by controls: 0 for no effect and ±100 for the full control effect). In a few lines: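 The SNP-driven cGMP luminescence signal (50 uM, 20 min, room temperature) was measured in GloSensor HEK293 control cells. Compounds were tested as a LOPAC titration series and preincubated for 30-50 min.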
The target of experiment [18] is Atrial natriuretic peptide receptor 1 (Homo sapiens) (UniProt P16066). Description: Natriuretic polypeptide receptor (hNpr1) antagonism - Pilot screen (AID 1347049; calls by dose curve;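 note: HEK293 cells with hNpr1 and GloSensor cGMP luciferase stimulated by 0.1 nM hNppA; agonist-evoked cGMP luminescence read 20 min after hNppA addition; series mostly up to about 58 µM; % is set by controls: 0 for no effect and ±100 for the full control effect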). The essentials:
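Cells expressing receptor plus cGMP biosensor are seeded and incubated overnight at 37C, then loaded with GloSensor reagent (2% final) at room temperature for 2 h. Library compounds go on for 30 min. A pre-read precedes agonist (hNppA, 0.1 nM final) and a 20-min readout.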

Experiment [19] deals with Atrial natriuretic peptide receptor 2 (Homo sapiens) (UniProt P20594). Description: Natriuretic polypeptide receptor (hNpr2) antagonism - Pilot subtype selectivity assay (AID 1347050; calls by dose curve; note: % is set by controls: 0 for no effect and ±100 for the full control effect). The essentials: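 Read-out: GloSensor luminescence (CCD imager), baseline vs post-stimulation. HEK293 cells expressing hNpr2; compounds pre-incubated 30-50 min at ambient temperature; hNppC 1 nM final, 20 min.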
Sequence of Atrial natriuretic peptide receptor 2 (Homo sapiens) (P20594 whole entry, looked up): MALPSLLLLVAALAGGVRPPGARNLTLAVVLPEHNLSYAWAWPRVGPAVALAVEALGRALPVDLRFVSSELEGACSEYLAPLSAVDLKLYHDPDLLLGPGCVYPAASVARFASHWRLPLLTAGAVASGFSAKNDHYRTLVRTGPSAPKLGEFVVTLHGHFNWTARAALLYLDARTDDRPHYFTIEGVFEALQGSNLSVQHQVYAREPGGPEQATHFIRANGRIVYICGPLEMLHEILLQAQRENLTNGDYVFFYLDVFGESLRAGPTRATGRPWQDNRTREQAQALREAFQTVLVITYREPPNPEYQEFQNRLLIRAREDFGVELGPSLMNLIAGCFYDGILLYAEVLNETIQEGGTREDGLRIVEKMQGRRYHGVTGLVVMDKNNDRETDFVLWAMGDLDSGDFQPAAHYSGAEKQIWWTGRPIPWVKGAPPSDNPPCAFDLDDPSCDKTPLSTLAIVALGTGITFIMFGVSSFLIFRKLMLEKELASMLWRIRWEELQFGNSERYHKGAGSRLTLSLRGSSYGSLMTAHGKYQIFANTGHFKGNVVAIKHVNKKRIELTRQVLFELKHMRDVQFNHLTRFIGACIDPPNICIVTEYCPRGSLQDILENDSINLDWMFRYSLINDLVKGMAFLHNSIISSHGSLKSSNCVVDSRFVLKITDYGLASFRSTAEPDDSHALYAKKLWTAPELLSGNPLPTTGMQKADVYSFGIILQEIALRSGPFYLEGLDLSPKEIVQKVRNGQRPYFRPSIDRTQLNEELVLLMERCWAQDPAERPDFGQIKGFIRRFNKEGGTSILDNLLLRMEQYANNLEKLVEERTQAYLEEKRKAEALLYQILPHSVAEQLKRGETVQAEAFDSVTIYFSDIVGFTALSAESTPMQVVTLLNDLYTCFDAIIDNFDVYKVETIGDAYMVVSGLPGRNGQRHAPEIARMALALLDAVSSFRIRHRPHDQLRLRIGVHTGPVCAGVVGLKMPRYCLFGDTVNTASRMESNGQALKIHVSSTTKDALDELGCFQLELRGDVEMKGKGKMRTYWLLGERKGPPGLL

Experiment [20] has as its target Parathyroid hormone/parathyroid hormone-related peptide receptor (Homo sapiens) (UniProt Q03431). Put plainly: qHTS for PTHR1 Agonists: Optimization Screen against the NCGC LOPAC library (AID 1347079).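 Note: GloSensor cAMP luminescence in HEK-293 GP2 cells expressing human PTHR1 with IBMX; 0% is about no effect.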 The essentials:
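Signal increase flags agonism. GP2 cells, derived from HEK-293, express human PTHR1 and a GloSensor cAMP construct.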

A number with no mark means an inactive call. Records with an inconclusive call do not appear. The source made the active and inactive calls. Unless noted, calls come from the whole dose curve; as a rule, active = well fitted curve in the direction sought with a large enough effect; inconclusive = small, poorly fitted or top-dose-only effect, or another doubt; inactive = no such curve, though single readings can be large; an effect the other way counts as inactive or inconclusive.

The text below walks through data of PubChem BioAssay (NCATS).

Sequence of Atrial natriuretic peptide receptor 1 (Homo sapiens) (P16066 whole entry, looked up): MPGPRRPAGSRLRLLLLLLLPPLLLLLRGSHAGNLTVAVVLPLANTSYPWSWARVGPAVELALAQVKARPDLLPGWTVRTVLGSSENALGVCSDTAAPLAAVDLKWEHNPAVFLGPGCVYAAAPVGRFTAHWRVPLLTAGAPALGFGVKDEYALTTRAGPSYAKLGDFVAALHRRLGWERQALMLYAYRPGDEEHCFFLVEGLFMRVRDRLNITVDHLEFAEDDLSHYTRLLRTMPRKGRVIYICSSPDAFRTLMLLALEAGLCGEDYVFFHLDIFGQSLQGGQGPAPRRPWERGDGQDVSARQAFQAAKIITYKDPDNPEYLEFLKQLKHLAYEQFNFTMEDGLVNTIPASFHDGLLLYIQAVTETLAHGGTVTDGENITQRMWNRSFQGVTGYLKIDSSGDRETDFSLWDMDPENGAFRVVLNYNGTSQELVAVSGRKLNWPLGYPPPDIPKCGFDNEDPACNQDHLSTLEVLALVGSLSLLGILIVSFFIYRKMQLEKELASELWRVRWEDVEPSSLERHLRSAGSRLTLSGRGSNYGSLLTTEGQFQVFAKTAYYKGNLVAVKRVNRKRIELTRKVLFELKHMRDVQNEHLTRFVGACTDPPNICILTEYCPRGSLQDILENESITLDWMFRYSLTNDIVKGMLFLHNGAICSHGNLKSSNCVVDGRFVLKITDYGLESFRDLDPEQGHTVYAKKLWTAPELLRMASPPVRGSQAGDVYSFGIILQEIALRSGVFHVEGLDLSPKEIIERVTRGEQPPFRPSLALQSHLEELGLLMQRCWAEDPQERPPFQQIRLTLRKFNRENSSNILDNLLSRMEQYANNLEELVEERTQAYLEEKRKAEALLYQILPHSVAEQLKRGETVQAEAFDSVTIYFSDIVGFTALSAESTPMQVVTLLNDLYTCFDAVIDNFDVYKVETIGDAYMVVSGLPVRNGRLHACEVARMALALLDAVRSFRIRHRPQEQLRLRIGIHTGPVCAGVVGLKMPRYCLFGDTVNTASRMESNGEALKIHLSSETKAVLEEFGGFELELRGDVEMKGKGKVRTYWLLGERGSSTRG
Sequence of Parathyroid hormone/parathyroid hormone-related peptide receptor (Homo sapiens) (Q03431 whole entry, looked up): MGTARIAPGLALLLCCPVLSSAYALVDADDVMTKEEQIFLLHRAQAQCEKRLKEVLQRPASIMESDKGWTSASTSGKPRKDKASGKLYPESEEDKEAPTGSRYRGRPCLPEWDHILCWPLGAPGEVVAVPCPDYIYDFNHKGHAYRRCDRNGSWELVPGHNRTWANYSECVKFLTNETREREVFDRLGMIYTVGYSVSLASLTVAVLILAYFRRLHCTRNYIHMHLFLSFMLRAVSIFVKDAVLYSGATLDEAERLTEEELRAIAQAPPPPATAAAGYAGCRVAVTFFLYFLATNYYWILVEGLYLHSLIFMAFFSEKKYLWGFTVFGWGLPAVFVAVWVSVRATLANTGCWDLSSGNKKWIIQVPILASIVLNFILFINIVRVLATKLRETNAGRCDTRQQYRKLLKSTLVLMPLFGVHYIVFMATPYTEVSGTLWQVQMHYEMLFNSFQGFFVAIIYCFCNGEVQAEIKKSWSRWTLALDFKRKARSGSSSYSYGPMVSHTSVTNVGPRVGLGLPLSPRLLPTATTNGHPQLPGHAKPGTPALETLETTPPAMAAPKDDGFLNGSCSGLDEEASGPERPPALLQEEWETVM

In the case of `C[C@H](O)[C@@H]1C(=O)N2C(C(=O)O)=C(S[C@@H]3CN[C@H](CNS(N)(=O)=O)C3)[C@@H](C)[C@@H]12`, the Potency entry in experiment [1], in [2], in [3], in experiment [4], in experiment [5] and in [6] was “inactive” throughout. Also, the Potency result in experiment [7], in [8], in experiment [9], in experiment [10], in experiment [11] and in [12] was “inactive” each time. The Potency result in experiment [13] and in experiment [14] was “inactive” throughout.

Turning to `OCc1ccccc1O[C@@H]1O[C@H](CO)[C@H](O)[C@H](O)[C@H]1O`, the Potency result in experiment [1], in [2], in experiment [3], in experiment [4], in experiment [5] and in experiment [6] was “inactive” throughout. Moreover, the Potency entry in [7], in [8], in experiment [15], in [9], in experiment [10] and in experiment [11] was “inactive” each time. Besides, the Potency result in experiment [12], in experiment [16], in [13] and in [14] was “inactive” each time.

With `O=C1c2c(O)cccc2[C@@H]([C@@H]2O[C@H](CO)[C@@H](O)[C@H](O)[C@H]2O)c2cc(CO)cc(O)c21`, the Potency result in experiment [1], in experiment [2], in experiment [3], in experiment [4], in experiment [5] and in experiment [6] was “inactive” throughout. Also, the Potency result in [7], in [8], in experiment [9], in experiment [10], in experiment [11] and in experiment [12] was “inactive” in each case. In addition, the Potency entry in [16] and in [14] was “inactive” each time. Also, the Potency in experiment [15] is 11.8 µM (active).

Regarding `OCCN1C[C@H](O)[C@@H](O)[C@H](O)[C@@H]1CO`, the Potency result in experiment [1], in [2], in experiment [3], in [4], in experiment [5] and in experiment [6] was “inactive” in each case. In addition, the Potency result in experiment [7], in [15], in experiment [10], in experiment [11], in [12] and in [13] was “inactive” each time. Besides, the Potency in experiment [8] was 9.35 µM (active); in [9], 19.3 µM (active).

As to `Cc1ccccc1C(=O)Nc1ccc(C(=O)N2CCCC(O)c3cc(Cl)ccc32)c(C)c1` (stereo not given), the Potency entry in experiment [1], in experiment [2], in experiment [3], in experiment [4], in experiment [5] and in experiment [6] was “inactive” in each case. Further, the Potency result in experiment [7], in [8], in experiment [15], in [9], in experiment [10] and in experiment [11] was “inactive” throughout. Also, the Potency entry in experiment [16], in experiment [13] and in experiment [14] was “inactive” each time.

Take `COc1ccc2cc([S+]([O-])Cc3ncc(C)c(OC)c3C)nc2c1`: the Potency result in [1], in experiment [2], in experiment [3], in experiment [7], in [8] and in [15] was “inactive” throughout. Moreover, the Potency result in experiment [9], in experiment [10], in experiment [11], in experiment [12], in experiment [16] and in experiment [13] was “inactive” each time. Further, in [14], the Potency result was “inactive”. Besides, the molecule was classed as inactive in [17], in experiment [18], in experiment [19] and in [20].

`C=C1C[C@@]2(O)O[C@@]3(C[C@H]2C(C)C)[C@H](C)CC[C@H]13`: the Potency result in experiment [1], in experiment [2], in experiment [3], in experiment [4], in experiment [5] and in experiment [6] was “inactive” in each case. Also, the Potency entry in experiment [8], in experiment [15], in [9], in experiment [10], in experiment [11] and in experiment [12] was “inactive” each time. Besides, the Potency entry in experiment [16], in experiment [13] and in experiment [14] was “inactive” in each case.

In the case of `CCN1CCN(C(=O)N[C@H](C(=O)N[C@@H]2C(=O)N3C(C(=O)O)=C(CSc4nnnn4C)CS[C@@H]23)c2ccc(O)cc2)C(=O)C1=O`, the Potency result in experiment [1] and in [4] was “inactive” each time. Also, the outcome in experiment [2] and in [3] was “inactive [at 9.29 µM]” each time. For the same molecule, the activity change, negative = cytotoxic in experiment [5] is 13.6% [at 9.17 µM]; in experiment [6], 8.24% [at 9.22 µM]; in experiment [7], 24.4% [at 9.22 µM]; in experiment [8] it was 6.36% [at 9.22 µM]; in [15], -14.8% [at 9.22 µM]; in experiment [9], 17.1% [at 11.5 µM]. Besides, the activity change, negative = cytotoxic was 14.5% [at 9.22 µM] in [10]; 20.8% [at 9.22 µM] in experiment [11]; 18.2% [at 9.22 µM] in experiment [12]; 17.1% [at 9.22 µM] in [13]; -3.47% [at 9.22 µM] in experiment [14].

For `CC(=O)N[C@H]1[C@@H]([C@H](O)[C@H](O)CO)OC(C(=O)O)=C[C@@H]1N=C(N)N`, the Potency result in [1], in experiment [2], in [3], in [4], in experiment [5] and in [7] was “inactive” in each case. For the same molecule, the Potency result in experiment [8], in experiment [15], in [9], in [10], in experiment [11] and in experiment [12] was “inactive” throughout. Also, the Potency result in [16], in [13] and in experiment [14] was “inactive” each time.

With `Cc1noc(-c2ccc(CSCCC(=O)O)cc2)c1NC(=O)OC(C)c1ccccc1Cl` (stereo not given), the Potency entry in [1], in experiment [2], in experiment [3], in experiment [4], in [5] and in experiment [6] was “inactive” each time. Besides, the Potency entry in experiment [8], in experiment [9], in experiment [10], in [11], in experiment [12] and in experiment [16] was “inactive” in each case. In addition, in [14], the Potency result was “inactive”.

With `Cc1coc2c1C(=O)C(=O)c1c-2ccc2c(C)cccc12`, the Potency result in experiment [1], in experiment [2], in experiment [3], in [4], in experiment [5] and in experiment [6] was “inactive” in each case. In addition, the Potency result in [8], in experiment [15], in experiment [11], in experiment [16], in experiment [13] and in experiment [14] was “inactive” in each case.

For `Cc1ccc(O)c(C(CCN(C(C)C)C(C)C)c2ccccc2)c1` (stereo not given), the Potency entry in [1], in experiment [2], in [3], in [4], in experiment [5] and in experiment [6] was “inactive” in each case. The Potency result in [7], in experiment [9], in [10], in experiment [11], in [12] and in experiment [16] was “inactive” throughout. For the same molecule, the Potency entry in experiment [13] and in experiment [14] was “inactive” throughout.
